Experimental findings from PubChem BioAssay (NCATS) are described below.

Usually AC50 stands for the midpoint of the concentration-response curve, whichever way the signal moves.

For experiment [1] the following is noted: Ebola virus entry assay, green fluorescence channel.
The conditions of experiment [2]: Ebola virus entry assay, blue channel fluorescence.
The conditions of experiment [3]: Ebola virus entry assay, green fluorescence channel. The source holds these as a separate data set.
For experiment [4] the following is noted: Ebola virus entry assay, ratio channel readout.
For experiment [5] the following is noted: Ebola virus entry assay, blue channel fluorescence. This is another data set of the same source.
The conditions of experiment [6]: Ebola virus entry assay, ratio channel.

Molecules are shown by their SMILES. Values without a mark were called inactive. For some assays here: Potency and affinity values are given separately. Active and inactive are the calls of the source.
Throughout, for efficacy: 0% is about no effect.

Regarding `COc1cc(Cc2cnc(N)nc2N)cc(OC)c1OC`, the efficacy in experiment [1] was -22.6%. The compound was classed as inactive in experiment [2], in experiment [3] and in experiment [4].
As for `N[C@@H]1CONC1=O`, the efficacy in experiment [1] is -13.4%. The compound was called inactive in experiment [2], in experiment [3] and in experiment [4].
Take `CN(C)/N=N/c1nc[nH]c1C(N)=O`: the efficacy in experiment [1] is -24.1%. Besides, the compound was called inactive in experiment [2], in experiment [3] and in experiment [4].
`Cc1cccc(Nc2ccncc2S(=O)(=O)NC(=O)NC(C)C)c1`: the efficacy in experiment [1] was -34.9%. For the same compound, the compound was classed as inactive in experiment [2], in experiment [3] and in experiment [4].
Turning to `OCCN1C[C@H](O)[C@@H](O)[C@H](O)[C@H]1CO`, the efficacy in experiment [1] is -21.2%. Besides, the result in experiment [2], in experiment [3], in experiment [4] and in experiment [5] was inactive.
Regarding `CSc1ccc2c(c1)N(CCC1CCCCN1C)c1ccccc1S2` (stereo not drawn), the efficacy in experiment [1] was -213%. The figures for the AC50 in experiment [2], in experiment [5] and in experiment [6] were 10 µM (active), 3.55 µM (active) and 3.16 µM (active), respectively. For the same compound, the compound was called inactive in experiment [3] and in experiment [4].
On to `COC(=O)C(c1ccccc1Cl)N1CCc2sccc2C1` (stereo not drawn), for which the efficacy in experiment [1] was 27.9%. For the same compound, the result in experiment [2], in experiment [3], in experiment [4] and in experiment [5] was inactive.
As to `CO[C@@]12[C@H](COC(N)=O)C3=C(C(=O)C(C)=C(N)C3=O)N1C[C@@H]1N[C@@H]12`, the efficacy in experiment [1] is 19.7%. In addition, the outcome in experiment [2], in experiment [3], in experiment [4], in experiment [5] and in experiment [6] was inactive.
Turning to `COc1ccc(Cl)cc1C(=O)NCCc1ccc(S(=O)(=O)NC(=O)NC2CCCCC2)cc1`, the efficacy in experiment [1] is 15.6%. In addition, the compound was called inactive in experiment [2], in experiment [3], in experiment [4] and in experiment [5].
With `CN1CCC[C@@H]1Cc1c[nH]c2ccc(CCS(=O)(=O)c3ccccc3)cc12`, the efficacy in experiment [1] is 20.7%. Also, the compound was called inactive in experiment [2], in experiment [3] and in experiment [4]. In addition, the AC50 in experiment [5] and in experiment [6] was 25.1 µM (active) each time.
In the case of `O=C(NCCN1CCOCC1)c1ccc(Cl)cc1`, in experiment [1], the efficacy is -15.2%. Besides, the compound was classed as inactive in experiment [2], in experiment [3], in experiment [4] and in experiment [5].
As for `Cc1nc(-c2ccc(OCC(C)C)c(C#N)c2)sc1C(=O)O`, the efficacy in experiment [1] was 65.9%. Further, the outcome in experiment [2], in experiment [3], in experiment [4] and in experiment [5] was inactive.
Consider `CN1C(=O)CC(C)(c2ccccc2)C1=O` (stereo not drawn), for which the efficacy in experiment [1] was -45.4%. For the same compound, the compound was classed as inactive in experiment [2], in experiment [3], in experiment [4] and in experiment [5].
With `COC(=O)C1=C(C)NC(C)=C(C(=O)OCCN(C)Cc2ccccc2)C1c1cccc([N+](=O)[O-])c1` (stereo not drawn), the efficacy in experiment [1] was -75%. The compound was called inactive in experiment [2], in experiment [3] and in experiment [4]. In addition, the values for the AC50 in experiment [5] and in experiment [6] were 12.6 µM (active) and 10 µM (active), respectively.
As to `Cc1cnc(C(=O)NCCc2ccc(S(=O)(=O)NC(=O)NC3CCCCC3)cc2)cn1`, the efficacy in experiment [1] is -14.5%. Also, the compound was called inactive in experiment [2], in experiment [3], in experiment [4] and in experiment [5].
For `CC[C@@]1(c2ccccc2)NC(=O)N(C)C1=O`, the efficacy in experiment [1] was -26.5%. For the same compound, the result in experiment [2], in experiment [3], in experiment [4] and in experiment [5] was inactive.
Take `O=C1NC(=O)C(c2ccccc2)(c2ccccc2)N1`: the efficacy in experiment [1] is 9.61%. In addition, the result in experiment [2], in experiment [3], in experiment [4] and in experiment [5] was inactive.
As to `CC(=O)Nc1nnc(S(N)(=O)=O)s1`, in experiment [1], the efficacy is -19.1%. Besides, the outcome in experiment [2], in experiment [3], in experiment [4] and in experiment [5] was inactive.
`CNCCc1ccccn1`: in experiment [1], the efficacy was -10.7%. For the same compound, the call in experiment [2], in experiment [3], in experiment [4], in experiment [5] and in experiment [6] was inactive.
Consider `CCOc1ccc2ccccc2c1C(=O)N[C@@H]1C(=O)N2[C@@H]1SC(C)(C)[C@@H]2C(=O)O`, for which, in experiment [1], the efficacy is 20.5%. Moreover, the compound was called inactive in experiment [2], in experiment [3], in experiment [4], in experiment [5] and in experiment [6].
As to `CCCCC1=NC2(CCCC2)C(=O)N1Cc1ccc(-c2ccccc2-c2nn[nH]n2)cc1`, in experiment [1], the efficacy was 32.1%. Also, the outcome in experiment [2], in experiment [3], in experiment [4] and in experiment [5] was inactive.
With `Cc1c(O)cccc1C(=O)N[C@@H](CSc1ccccc1)[C@H](O)CN1C[C@H]2CCCC[C@H]2C[C@H]1C(=O)NC(C)(C)C`, the efficacy in experiment [1] is 83.4%. Further, the compound was called inactive in experiment [2], in experiment [3], in experiment [4] and in experiment [6]. Moreover, in experiment [5], the AC50 is 39.8 µM (active).
Take `O=C(O)c1ccc(-n2nc(-c3ccccc3O)nc2-c2ccccc2O)cc1`: the efficacy in experiment [1] was 48%. The call in experiment [2], in experiment [3], in experiment [4] and in experiment [5] was inactive.
For the compound `CC(C)n1c(/C=C/[C@@H](O)C[C@@H](O)CC(=O)O)c(-c2ccc(F)cc2)c2ccccc21`, the efficacy in experiment [1] was 14.5%. Moreover, the compound was called inactive in experiment [2], in experiment [3], in experiment [4] and in experiment [5].
With `COC(=O)N[C@H](C(=O)N[C@@H](Cc1ccccc1)[C@@H](O)CN(Cc1ccc(-c2ccccn2)cc1)NC(=O)[C@@H](NC(=O)OC)C(C)(C)C)C(C)(C)C`, the efficacy in experiment [1] was 21.7%. Moreover, the call in experiment [2], in experiment [3], in experiment [4] and in experiment [5] was inactive.
As for `CC[C@@H](CO)NCCN[C@@H](CC)CO`, the efficacy in experiment [1] was -17.1%. The result in experiment [2], in experiment [3], in experiment [4] and in experiment [5] was inactive.
As to `Cc1nc2n(c(=O)c1CCN1CCC(c3noc4cc(F)ccc34)CC1)CCC[C@H]2O`, the efficacy in experiment [1] was 18.4%. Also, the call in experiment [2], in experiment [3], in experiment [4] and in experiment [5] was inactive.
On to `CC(C)[N+](C)(CCOC(=O)C1c2ccccc2Oc2ccccc21)C(C)C`, for which the efficacy in experiment [1] was -23.3%. The result in experiment [2], in experiment [3], in experiment [4] and in experiment [5] was inactive.
